Bioassay records: PubChem, several laboratories
FXN GAA850 act: frataxin GAA850 promoter activation. HEK293 lucGAA850 FXN promoter luciferase reporter, 24 h; percent of 10 µM SAHA response. AID 540364. activation, % at 6 µM. actives 0.56% (n = 360,000);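 active = activation above the average of all compounds screened plus 3 SD, cutoff fixed separately per campaign, cut at about 7.5% in these data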
H9c2 protect: protects H9c2 cardiomyocytes from peroxide injury. protection from H2O2 cell death, % at 20 µM. actives 0.63% (n = 360,000). H2O2 injury protection, ATPLite, 2 h;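 active = compounds giving at least 50% protection of heart cells from peroxide-induced death in the single-dose screen, raw or plate-pattern-corrected value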
GalR3 antag: antagonists of human GalR3 | HEK293 GalR3-CNG cAMP membrane potential fluorescence; galR3 body fused to GalR1 C-terminus | O60755 | inhibition, % at 3 µM | AID 651719 | actives 0.44% (n = 360,000);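 active = inhibition above the screen-wide average plus 3 SD, cut at about 13% in these data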;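 also: forskolin and galanin both at EC90 stimulate the cells; cAMP rise reported by CNG channel membrane potential dye signal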
Gli-Sufu block: Gli-Sufu pathway antagonism; Sufu-KO-LIGHT fibroblasts, Gli luciferase reporter luminescence; inhibition, % at 5 µM; actives 0.74% (n = 340,000);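 active = inhibition above about 55%, limit read from the data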
NR2F2 inh: NR2F2 (human) inhibition, primary screen | P24468 | HEK293T NGFI-A luciferase reporter, luminescence | inhibition, % at 8.6 µM | actives 0.7% (n = 370,000);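 active = inhibition above a per-plate cutoff, mean inhibition of test wells between control levels plus 3 SD, cut at about 38% in these data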;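 also: cells cotransfected with COUP-TFII expression vector driving the NGFI-A reporter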
Target sequence (P24468 whole entry, looked up): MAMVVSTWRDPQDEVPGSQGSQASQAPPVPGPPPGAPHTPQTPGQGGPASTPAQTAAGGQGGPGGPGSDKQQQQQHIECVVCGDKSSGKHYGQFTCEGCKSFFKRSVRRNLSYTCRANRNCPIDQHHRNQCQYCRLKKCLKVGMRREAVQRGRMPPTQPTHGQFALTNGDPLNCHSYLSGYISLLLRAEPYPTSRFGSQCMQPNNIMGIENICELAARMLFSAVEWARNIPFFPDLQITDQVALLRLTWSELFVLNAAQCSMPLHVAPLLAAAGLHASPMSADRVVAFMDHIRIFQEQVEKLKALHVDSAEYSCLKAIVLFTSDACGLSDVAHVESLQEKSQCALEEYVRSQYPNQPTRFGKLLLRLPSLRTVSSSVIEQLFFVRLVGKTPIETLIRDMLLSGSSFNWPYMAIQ
SMARCA2 act: activators of SMARCA2 function; MG213 cells, MMTV-luciferase reporter, dexamethasone, overnight; actives 1% (n = 370,000); AID 652017; activation, % at 9.1 µM; in the data active = activation above about 7.8%
Gli-Sufu confirm: confirmation of Gli-SUFU pathway antagonists; shares compounds with Gli-Sufu block; Sufu-KO-LIGHT cells, Gli luciferase reporter, luminescence; inhibition, % at 5 µM; actives 40% (n = 2,500); AID 602428;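 active = mean inhibition at 5 µM reaching about 45%, limit read from the data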
SufuKO cytotox: cytotoxicity counter-screen for Gli-SUFU antagonists; shares compounds with Gli-Sufu block; Sufu-KO-LIGHT cells cytotoxicity, ATP luminescence; cytotoxicity, % at 5 µM; actives 32% (n = 2,500); AID 651994;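 active = mean cytotoxicity at 5 µM above about 25%, limit read from the data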;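 also: cells exposed to compound overnight for roughly 16 to 18 hours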
Wnt3a cs: counter-screen for Gli-SUFU antagonists: Wnt3a reporter inhibition; inhibition, % at 6.25 µM; shares compounds with Gli-Sufu block; AID 651995; Wnt-LIGHT cells, Wnt3a-driven luciferase reporter, luminescence; actives 20% (n = 2,500);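 active = mean inhibition above about 25%, limit read from the data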
Of the large screens only hits and unclear results are named; the others gave an inactive call (follow-up assays come after a bar, where shown). Rows were chosen to be rich in hits. Some 3.4% of all compounds tested hit in one or more screens of this group.

COC(=O)CNC(=O)C(C)NC(=O)OCc1ccccc1 (centres undefined)	Gli-Sufu block 99 | Gli-Sufu confirm inactive | SufuKO cytotox inactive | Wnt3a cs inactive
CCN1CCN(C(=O)C2CCCN(c3ncnc4c3nc3n4CCCCC3)C2)CC1 (centres undefined)	none | Gli-Sufu confirm inactive | SufuKO cytotox inactive | Wnt3a cs inactive
COc1ccc2cc(CCNC(=O)c3ccc(Br)o3)c(=O)[nH]c2c1	none
Cc1ccc(S(C)(=O)=O)cc1C(=O)Nc1ccc(S(=O)(=O)Nc2nccs2)cc1	none
COc1ccc2c(c1)c(/C=C/c1cc[n+](C)cc1)cn2C	none
CC(=O)OC12CCCN(C1)/C(=C/c1ccc(Cl)cc1)C2 (centres undefined)	none (no result: FXN GAA850 act, H9c2 protect, GalR3 antag, Gli-Sufu block)
CCCCCCCCCCOC(=O)C[N+](C)(C)C/C=C(/C)Cl	Gli-Sufu block 63 | Gli-Sufu confirm 69 | SufuKO cytotox 27 | Wnt3a cs 35
CCNc1nc(OC)nc(N(OC)S(=O)(=O)c2ccc(C)cc2)n1	none | Gli-Sufu confirm inactive | SufuKO cytotox inactive | Wnt3a cs inactive
COc1cccc(-c2nc(NCc3cccnc3)c3ccccc3n2)c1O	none
COc1ccc(-c2c(C#N)c(N)nc3c2CCc2ccccc2-3)cc1OC	none (no result: FXN GAA850 act, H9c2 protect) | Gli-Sufu confirm 56 | SufuKO cytotox inactive | Wnt3a cs inactive
COc1ccc(-n2nnc3c(SCC(=O)NCc4ccco4)ncnc32)cc1	Gli-Sufu block 98 | Gli-Sufu confirm inactive | SufuKO cytotox inactive | Wnt3a cs inactive
Cc1nc2ccc(S(=O)(=O)NCC(=O)NCCN3CCCCCC3)cc2s1	Gli-Sufu block 83 | Gli-Sufu confirm inactive | SufuKO cytotox inactive | Wnt3a cs inactive
CN1/C(=C\C(=S)NC(=O)c2cccc(Br)c2)C(C)(C)c2ccccc21	Gli-Sufu block 72 | Gli-Sufu confirm 56 | SufuKO cytotox inactive | Wnt3a cs inactive
CCCn1c(N2CCN(C(=O)NCc3ccccc3)CC2)nc2ccccc21	Gli-Sufu block 57 | Gli-Sufu confirm inactive | SufuKO cytotox inactive | Wnt3a cs inactive
CCOCC(=O)Nc1c(C(=O)Nc2ccc3c(c2)OCCO3)oc2ccccc12	none
CCn1c(/C=C/N(C)c2ccccc2)[n+](CC)c2ccc(Cl)cc21	Gli-Sufu block 85.4 | Gli-Sufu confirm 88.6 | SufuKO cytotox 36.4 | Wnt3a cs 42.0
Cc1ccc(-n2nnc3c(SCC(=O)NCc4ccco4)ncnc32)cc1	none
CCOC(=O)[C@]12CCCC=C1N(Cc1ccc3c(c1)OCO3)C(=O)[C@H](CC(=O)NCCc1ccccc1OC)C2	none (no result: FXN GAA850 act, H9c2 protect, Gli-Sufu block)
CC(NC(=O)c1cc(S(=O)(=O)N(C)C)ccc1Cl)c1ccc(-n2ccnc2)cc1 (centres undefined)	none
CC(=NNC(=S)N1CCCCC1)c1cccc(C)n1	none
CS(=O)(=O)c1ccc(C(=O)N2CCN(S(=O)(=O)c3ccc(C4CCCCC4)cc3)CC2)cc1	none
O=C(NCc1ccccc1)C1(C(=O)C2CC2)CC(c2ccccn2)=NO1 (centres undefined)	none (no result: FXN GAA850 act, H9c2 protect, GalR3 antag, Gli-Sufu block)
CSCCC(c1nc2ccccc2[nH]1)n1c(/C=C/c2ccc(Cl)cc2)nc2ccccc21 (centres undefined)	none (no result: FXN GAA850 act, H9c2 protect, Gli-Sufu block)
CCCCOC(=O)NC1CCc2cc(OC)c(OC)c(OC)c2-c2ccc(SC)c(=O)cc21 (centres undefined)	Gli-Sufu block 64 | Gli-Sufu confirm 54 | SufuKO cytotox 64 | Wnt3a cs inactive
CS(=O)(=O)N1CCC[C@]2(CC[C@@H](CCC#N)O2)C1	none (no result: FXN GAA850 act, H9c2 protect, GalR3 antag, Gli-Sufu block)
